Sm TGR block – blocks Schistosoma mansoni thioredoxin glutathione reductase; Q962Y6; purified TGR, DTNB reduction, TNB absorbance 405 nm; Potency, µM (series often up to 114 µM), for the others: top-dose activity change, negative = inhibition, hits mostly inhibitors; 3% of 360,000 active; AID 485364; also: potency is read from the fitted curve at half-maximal effect; % is scaled to controls: 0 for no effect and ±100 for the full control effect; nearly all actives have a fitted effect of over 60% in size
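Kinetic colorimetric format: TGR-catalysed, NADPH-driven DTNB reduction monitored via TNB absorbance. Enzyme dispensed at 20 nM; compound exposure 15 min at room temperature before reaction start.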
Pf growth 96h – inhibits malaria parasite growth, 96 h; P. falciparum luciferase reporter growth, 96 h; Potency, µM (titrated, usually from 28.7 µM), for inactives: at the top dose activity change, negative = inhibition, hits mostly inhibitors; 6.9% of 320,000 active; AID 504834; also: potency is read from the fitted curve at half-maximal effect; % is scaled to controls: 0 for no effect and ±100 for the full control effect
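Delayed-death screen, second-generation endpoint: infected erythrocytes, 2% hematocrit, 0.05% parasitemia final; 96 hours at 37 C, 5% CO2; luciferase detection reagent; luminescence decrease equals reduced growth.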
SARS PLpro yeast-1 – blocks SARS-CoV papain-like protease in a yeast assay. S. cerevisiae expressing SARS-CoV PLpro, growth rescue. Potency, µM (series often up to 32.9 µM), inactives show top-dose activity, positive = growth rescue, most hits filed as activators. 0.19% of 330,000 active. AID 485353; calls by dose curve; also: potency is read from the fitted curve at half-maximal effect; 0% is about no effect; nearly all actives have a fitted effect of over 55% in size
HCMV antiviral – human cytomegalovirus inhibition; HFF cells, HCMV-luciferase reporter, 72 h; active compounds read low; activity change, negative = inhibition, % at 57.5 µM; 4.5% of 410,000 active; AID 1259415; in the data active = activity change below about -60%; inconclusive = no clear call, values can overlap the other calls; inactive = above about -39%; also: % is scaled to controls: 0 for no effect and ±100 for the full control effect
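Screen run at 2 compound doses on HFFs infected with reporter HCMV, MOI 1 PFU/cell. Luciferase activity from cell lysates at 72 h post infection gave inhibition relative to buffer-only and Salinomycin wells.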
HCV inhibitor – inhibitors of hepatitis C virus infection; Huh7.5.1 HCVcc-Cre infection, luciferase reporter, 44 h; Potency, µM (top dose mostly 41.8 µM), without a hit: at the highest dose activity change, negative = inhibition, usual class: inhibitors; 3.4% of 340,000 active; AID 651820; also: potency is read from the fitted curve at half-maximal effect; % is scaled to controls: 0 for no effect and ±100 for the full control effect
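Seed cells (1,000/well) for 4 h; treat with compound and infect with HCVcc-Cre, moi about 0.5. Incubate 44 h, then detect luciferase activity.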
Pf growth 48h – inhibits P. falciparum growth in the first generation, 48 h; P. falciparum luciferase growth in erythrocytes, 48 h; Potency, µM (series often up to 28.7 µM), for the others: at the highest dose activity change, negative = inhibition, actives largely listed as inhibitors; 5.9% of 310,000 active; AID 504832; also: potency is read from the fitted curve at half-maximal effect; % is scaled to controls: 0 for no effect and ±100 for the full control effect
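Growth was read as firefly luciferase luminescence after a 48 h, 37 C, 5% CO2 exposure of compounds to reporter-bearing P. falciparum cultures (0.1% parasitemia, 2% hematocrit final) in Albumax-supplemented RPMI 1640.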
SARS PLpro yeast-2 – Inhibits SARS-CoV PLP in yeast, hit validation; calls only; yeast expressing SARS-CoV PLpro, growth phenotype rescue; shares compounds with SARS PLpro yeast-1; 19% of 1,000 active; call rule not given here
Numbers without * were called inactive; i = inactive; ? = inconclusive; nt = no result shown; + = active, no number; [ ] = remark or other dose. Only some compounds are listed: those with a hit (about 15% of all), similar ones and a draw of the others. Unless noted, calls follow the shape of the dose curve; as a rule, active = well fitted curve in the direction sought with a large enough effect; inconclusive = small, poorly fitted or top-dose-only effect, or another doubt; inactive = no such curve, though single readings can be large; an effect the other way counts as inactive or inconclusive.

SMILES	Sm TGR block	Pf growth 96h	SARS PLpro yeast-1	HCMV antiviral	HCV inhibitor	Pf growth 48h	SARS PLpro yeast-2
Cc1cc(O)ccc1Nc1nc(-c2sc(N)nc2C)cs1	-27%	9%	2%	12	?	-12%	nt
CS(=O)(=O)N1CCc2cc(C(=O)Nc3ccc(O)cc3)ccc21	-15%	?	-3%	18	-13%	-7%	nt
CCOC(=O)c1ccccc1NC1c2ccccc2C(=O)N1c1cc(C)ccn1 (configuration not stated)	12%	?	-12%	-28	?	nt	nt
O=C(COC(=O)c1ccc2c(c1)OCCO2)NC1CCCCC1	-1%	15%	-7%	27	13%	19%	nt
CC(C)(C)n1ncc(Oc2ccccc2[N+](=O)[O-])c(Cl)c1=O	-4%	-5%	?	-28	?	-25%	i
Cc1nc2ccsc2c(=O)n1-c1ccc(Cl)cc1	-1%	-26%	0%	-21	7%	-10%	nt
CCCOC1CCCN(C(=O)CCc2nnc(CCCCc3ccccc3)o2)C1 (configuration not stated)	-15%	?	-1%	19	?	?	nt
O=C(O)c1cccc(NC(=S)N/N=C/c2ccccn2)c1	44%	?	5µM*	89	-7%	149%	+
CCOc1cc(/C=N/n2cnnc2)ccc1O	1%	15%	1%	72	4%	17%	nt
CC(C)(C)c1ccc(S(=O)(=O)c2cn(CC(=O)Nc3ccccc3)c3ccccc3c2=O)cc1	13%	nt	nt	29	nt	nt	nt
CCc1nc2ccc(C(=O)NC3CCN(Cc4ccccc4)CC3)cn2c1N(C)Cc1cc2ccccc2s1	nt	nt	nt	-39	nt	nt	nt
CC(C)Cn1c(N)c(C(=O)NCC2CCCO2)c2nc3ccccc3nc21 (configuration not stated)	-4%	?	-3%	-20	?	?	nt
CSc1ccccc1OCc1cc(C(=O)NC2CCOC(C)(C)C2)no1 (configuration not stated)	-21%	?	-6%	1	nt	-30%	nt
Nc1nonc1C(=Nc1ccccc1)NO	0%	?	?	24	2%	12%	i
NNC(=O)/C(=N/Nc1ccccc1)S(=O)(=O)c1ccc(Cl)cc1	3%	12µM*	?	-26	10µM*	9.3µM*	i
O=C1CCC(C(=O)OCC(=O)c2ccccc2)N1 (configuration not stated)	1%	-6%	1%	34	21%	15%	nt
COc1cccc(NC(=O)N(C)C[C@H]2OCc3cn(nn3)CCCC(=O)N([C@@H](C)CO)C[C@@H]2C)c1	nt	nt	nt	36	nt	nt	nt
COc1cc(C(=O)NC(=S)NNC(=O)c2cnccn2)cc(OC)c1OC	-7%	?	?	17	?	12µM*	i
Cc1ccc(S(=O)(=O)NNC(=O)C2Cc3c(ccc4ccccc34)O2)cc1 (configuration not stated)	7%	59%	-4%	-10	-23%	39%	nt
S=c1[nH]nc(-c2ccncc2)n1/N=C/c1ccccc1	-3%	?	?	28	-1%	-6%	i
COc1ccccc1C(=O)NC(=S)Nc1ccc(NC(=O)c2cccs2)cc1	-29%	8%	?	-67*	?	?	i
COc1ccc(NC(=O)c2c(-c3ccccc3)noc2C)c(OC)c1	2%	?	-5%	-13	-28%	nt	nt
CC(=O)Nc1ccc2cnn(C(C)=O)c2c1	nt	nt	nt	5	nt	nt	nt
Cc1cc(/C=N/n2c(COc3ccccc3C)nc3ccccc3c2=O)c(O)c([N+](=O)[O-])c1	3%	?	3.5µM*	-92*	?	3.3µM*	+
Cc1cc(C)c2sc(NNC(=O)c3ccc(S(=O)(=O)N4CCc5ccccc5C4)cc3)nc2c1	-14%	12µM*	7.9µM*	-106*	2.8µM*	?	+
SMILES	Sm TGR block	Pf growth 96h	SARS PLpro yeast-1	HCMV antiviral	HCV inhibitor	Pf growth 48h	SARS PLpro yeast-2
COc1ccccc1N1CCN(c2ccc(NC(=O)c3ccc(C)cc3)cc2C(=O)O)CC1	6%	nt	nt	85	nt	nt	nt
C[C@H](CO)N1C[C@H](C)[C@@H](CN(C)Cc2ccc(C(=O)O)cc2)Oc2c(NC(=O)Cc3ccccc3)cccc2C1=O	nt	nt	11µM*	-24	13%	nt	i
O=C(O)COc1ccccc1/C=N/NC(=O)CNC(=O)c1ccco1	-17%	-20%	0.4µM*	-17	-1%	26%	i
COc1ccc(C(=O)NNC2CC(=O)N(Cc3ccc(Cl)cc3)C2=O)cc1OC (configuration not stated)	5%	17%	?	-18	-1%	13%	nt
Cc1ccc(S(=O)(=O)N2CCC(n3nnc4cc(C)ccc43)CC2)cc1	5%	?	18%	-23	11%	?	nt
COc1ccc(-c2cn(CCO)c(-c3ccc(Cl)nc3)n2)cc1	1%	?	-5%	27	48%	?	nt
CN(C(=O)c1ccccc1C(=O)OCC(=O)Nc1ccccc1)c1ccccc1	-22%	?	3%	-16	-6%	?	nt
CC(=O)Nc1ccc(NC(=O)c2cc(S(=O)(=O)N3CCCCC3)ccc2N2CCOCC2)cc1	nt	nt	nt	-14	35%	nt	nt
Cn1ncc2c(NNC(=O)c3ccc(Cl)cc3Cl)ncnc21	-3%	22%	?	-4	?	33%	i
CCOc1ccc(-n2c(O)c(/C=N/NC(=O)C3COc4ccccc4O3)c3ccccc3c2=O)cc1 (configuration not stated)	6%	69%	11µM*	4	-4%	14%	?
Cc1cccc(NC(=O)COC(=O)CNC(=O)C2CCCCC2)c1	0%	43%	?	4	23%	nt	i
Cc1cccc2sc(N(Cc3cccnc3)C(=O)C3COc4ccccc4O3)nc12 (configuration not stated)	1%	nt	nt	?	nt	nt	nt
O=C(N/N=C/c1ccccn1)c1ccc(Br)cc1	0%	?	?	4	-15%	?	?
N#CN(CC(N)=O)c1nc(N2CCCCC2)nc(N2CCCCC2)n1	2%	-8%	?	-3	10µM*	?	i
C[C@@H]1CN([C@H](C)CO)C(=O)c2cc(NS(=O)(=O)c3cn(C)cn3)ccc2O[C@H]1CN(C)C(=O)Nc1ccccc1	nt	nt	?	-26	-6%	nt	i
Cc1ccccc1-c1nc(NC(=O)CSc2ncnc3sc4c(c23)CCCC4)ns1	1%	nt	nt	8	nt	nt	nt
COc1cccc(CNC(=O)c2ccc(CS(=O)(=O)Cc3ccccc3C)o2)c1	?	19%	?	43	-17%	-19%	i
CC(C)(CNC(=O)/C=C/c1ccc(F)cc1)CNC(=O)/C=C/c1ccc(F)cc1	9%	?	-3%	-3	-23%	-20%	nt

Screening results as filed in PubChem BioAssay.
